Test results: PubChem BioAssay (NCI)
About 83,000 compounds went through this panel and 20% of them were active in at least one assay; those are over-represented in the sample as a whole.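 Assay: single dose, 48 h. Readout: percent growth (0 = no net growth; negative = cell death). Active: <10.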 Calls of active or inactive are those of the source.

test system: NCI-H23 lung; assay: NCI-60 one-dose screen, 48 h (100 = growth as untreated, 0 = no growth, -100 = all killed); conditions: 10 µM unless noted
Description: Growth inhibition of the NCI-H23 human Non-Small Cell Lung tumor cell line is measured as a screen for anti-cancer activity. Cells are grown in 96 well plates and exposed to the test compound for 48 hours. Compounds are tested at a single concentration, which is 10^-5 M for most compounds. The reported endpoint is percent growth (GI% or GIPRCNT), where numbers from 0 - 100% represent growth inhibition, and numbers from -100% - 0 represent cell death. For example, a value of 40 represents 60% growth inhibition. A value of 0 means no net growth occurred over the course of the experiment. A value of -40 indicates 40% of cells at the beginning of the experiment died by the end of the experiment. A value of -100 means all cells are dead at the end of the experiment.
NCI-60 Human Tumor Cell Lines Screen was performed using the standard one-dose NCI protocol, which is described in more detail at https://dtp.cancer.gov/discovery_development/nci-60/default.htm.
Compounds with GIPRCNT values below 10 were considered active. Activity score was based on GIPRCNT using the following formula: […]
Score is 0 for GIPRCNT values of 100 or above, 50 for GIPRCNT values of 0, and 100 for GIPRCNT values of -100.

Structure (SMILES)	growth
COc1cc(Nc2c(C#N)cnn3cc(-c4cnn(CC(C)(C)O)c4)cc23)ccc1Cl	41.4% (inactive)
COc1cccc2cc(-c3cc4ccccc4[nH]3)/c(=N\NC(=O)c3ccc(Cl)cc3)oc12	44.6% (inactive)
O=C(NCc1ncc[nH]1)c1ccc(-c2nc3ccc4[nH]ncc4c3c3c2CCCC3)cc1	14.4% (inactive)
COc1ccc(/C(N)=N/C(N)=N/c2nc3ccccc3s2)cc1	67.8% (inactive)
CN1CCN(Cc2ccc(NC(=O)c3cncc(C#Cc4cnn5cccnc45)c3)cc2C(F)(F)F)CC1	-23.1% (active)
COc1cccc(/C=C(/C)c2ccc3cccc(OC)c3[o+]2)c1O	105% (inactive)
CNC1CCc2c(sc(NC(=O)c3ccc(C(C)(C)C)cc3)c2C(N)=O)C1 (stereo not given)	74.3% (inactive)
CC(Nc1c(C#N)cnc2ccc(-c3cnc(N)nc3)cc12)c1ccccc1 (stereo not given)	13.1% (inactive)
C#Cc1nc(C(C)=O)cs1	102% (inactive)
Cc1noc(C)c1CSc1nc2ccccc2n1-c1ccccc1	90.9% (inactive)
CC(C)(C)CC(C)(C)n1nnnc1C(Nc1nccs1)c1cc2cccc3ccc4cccc1c4c32 (stereo not given)	102% (inactive)
CCOc1cccc(-c2nc3sccn3c2-c2ccnc(S(C)(=O)=O)n2)c1	99.1% (inactive)
CC(=O)Nc1cccc(Nc2nc(N[C@@H](C)c3ccccc3)c3ccccc3n2)c1	20.6% (inactive)
Cc1ccc(NC(=O)N[C@@H](Cc2cc(F)cc(F)c2)C(=O)NC2C(=O)N3C[C@H](O)C[C@H]3C(=O)N3CCCC[C@H]3C(=O)N[C@@H](CO)C(=O)N3C[C@H](C)C[C@H]3C(=O)O[C@H]2C)c(F)c1 (stereo not given in full)	28.2% (inactive)
O=C(CN1CCN(c2cc(=O)n(-c3ccccc3)c3ccccc23)CC1)Nc1nc(-c2ccccc2)cs1	60.8% (inactive)
COc1c(N2CC3CCCNC3C2)c(F)cc2c(=O)c(C(=O)N/N=C/c3ccccc3)cn(C3CC3)c12 (stereo not given)	90.7% (inactive)
COc1ccccc1-n1cc(C#N)c(N)c1C(=O)c1ccc(Br)cc1	87.8% (inactive)
Nc1nc(-c2cccc([N+](=O)[O-])c2)c(N=Nc2ccccc2)s1	70.2% (inactive)
Cc1cc(C)c(N2C(=O)CC(Nc3ccc(Cl)cc3Cl)C2=O)c(C)c1 (stereo not given)	104% (inactive)
O=C1[C@@H]2Cc3c([nH]c4ccccc34)[C@H](c3c(Cl)cccc3Cl)N2C(=O)CN1C1CCN(CC2CCCCC2)CC1	91.3% (inactive)

Structure (SMILES)	growth
c1cn2c(ccc3nc(-c4cn[nH]c4)c4c(c32)CCCC4)n1	69.2% (inactive)
CC(C)(C)n1cc(-c2ccnc(NCCCNS(=O)(=O)c3cccc(F)c3)n2)c(-c2ccc(Cl)c(O)c2)n1	100% (inactive)
COc1ccc(-c2nc3cc(Cl)c(Cl)cc3n2CC(=O)N=Nc2c(O)[nH]c3ccc(OC)cc23)cc1	38.7% (inactive)
COc1cc(-c2nn(C(C)(C)C)cc2-c2ccnc(NCCCNS(=O)(=O)c3cccc(F)c3)n2)ccc1Cl	77.7% (inactive)
COc1cc(/C=C/C(=O)c2ccc(NC(=O)CSc3nnc(-c4ccc(-c5nc6ccc(Cl)cc6[nH]5)cc4)o3)cc2)cc(OC)c1OC	101% (inactive)
NC(=O)c1cccc(-n2ccc3cc(NC(=O)Nc4ccc(N5CCOCC5)c(C(F)(F)F)c4)ccc32)n1	12.3% (inactive)
CCO/C=N/C1=C(C#N)C(c2ccc(F)cc2)c2sc3c(C)cccc3c2O1 (stereo not given)	27.1% (inactive)
CC(=O)Nc1cccc(Nc2nc(N[C@H](C)c3ccccc3)c3ccccc3n2)c1	52.3% (inactive)
Nc1nc(Nc2ccccc2SSc2ccccc2Nc2nc(N)nc(-c3ccc4ccccc4c3)n2)nc(-c2ccc3ccccc3c2)n1	49.9% (inactive)
CC(=O)N1C(=S)NC(=O)C1CC(C)C (stereo not given)	106% (inactive)
COc1cc2c(cc1OC)C(Sc1ccc(C)cc1)c1c(nc(N)c(C#N)c1N)O2 (stereo not given)	-74.1% (active)
O=C(Nc1ccc(F)c(F)c1)c1cc(-c2ccc(F)cc2F)ccc1O	-9.76% (active)
O=S(=O)(Nc1cccc2ccccc12)c1ccc(-c2cnc(C3CC3)o2)cc1	23.2% (inactive)
COc1ccc([C@H]2c3[nH]c4ccccc4c3C[C@H]3C(=O)N(C4CCN(Cc5c(Cl)cccc5Cl)CC4)CC(=O)N23)c(OC)c1	98% (inactive)
CCCCCc1ccc(S(=O)(=O)Nc2cccc(-c3csc(NC(=O)CN4CCN(C)CC4)n3)c2)cc1	95.1% (inactive)
Cn1cc(CNc2nc3ccc(OC/C(=C/F)CN)cc3o2)ccc1=O	107% (inactive)
COc1cc2oc(-c3cccc(NC(=O)c4cc(N)ccc4Cl)c3)cc(=O)c2c(OC)c1OC	102% (inactive)
C[C@@H](Nc1c(C#N)cnc2ccc(-c3cnc(Cl)c(NS(C)(=O)=O)c3)cc12)c1ccccc1	6.8% (active)
O=C1CCC(N2C(=O)c3ccc(NS(=O)(=O)c4ccccc4OC(F)(F)F)cc3C2=O)C(=O)N1 (stereo not given)	107% (inactive)
Cn1ccnc1C(=O)/C=C/c1ccc(NC(=O)c2c(F)c(F)c(F)c(F)c2F)cc1	97.6% (inactive)
